Bioassay records (PubChem BioAssay)
Compounds with a hit are over-represented: about 10% of the library has one in this group of screens.
IMPase cell inh: cell-permeable inhibitors of inositol monophosphatase (IMPase); P97697; CHO-M1 cells, IP1 accumulation, HTRF TR-FRET ratio; inhibition (IP1 accumulation), % at 46.1 µM; 120,000 tested, under 10 active; AID 901; active = well fitted curve in the direction sought with a large enough effect in the signal ratio, not every such curve was filed as active; inconclusive = small, poorly fitted or top-dose-only effect, or a change in a side signal; inactive = no such curve, though single readings can be large or run the other way; the % refers to the signal ratio;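 also: cells stimulated with carbachol in lithium chloride buffer; plate controls were DMSO basal wells for no effect and reference inhibitor wells for full effect; higher means more IMPase inhibition seen as more IP1 and lower FRET ratio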
Target sequence (P97697 whole entry, looked up): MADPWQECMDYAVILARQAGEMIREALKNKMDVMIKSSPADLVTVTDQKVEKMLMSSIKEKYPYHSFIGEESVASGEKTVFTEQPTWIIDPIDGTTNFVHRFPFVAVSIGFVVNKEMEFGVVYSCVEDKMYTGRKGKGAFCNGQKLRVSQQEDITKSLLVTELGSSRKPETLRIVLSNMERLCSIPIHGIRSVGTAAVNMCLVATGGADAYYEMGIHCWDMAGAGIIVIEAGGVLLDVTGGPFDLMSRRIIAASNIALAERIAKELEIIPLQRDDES
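Carbachol-driven Gq signalling in CHO-M1 cells (2000/well) generates IP1. Compounds that block IMPase raise IP1 and so reduce the FRET signal from Eu-anti-IP1 and d2-IP1 after a 10 min room-temperature lysis.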
HPGD inh: inhibitors of human 15-hydroxyprostaglandin dehydrogenase (HPGD). AID 894. purified HPGD, NADH fluorescence kinetic, PGE2 substrate. P15428. actives 4.3% (n = 150,000). Potency, µM, without a hit: at the top dose activity change, negative = inhibition, usual class: inhibitors; also: potency is read from the fitted curve at half-maximal effect
Target sequence (P15428 whole entry, looked up): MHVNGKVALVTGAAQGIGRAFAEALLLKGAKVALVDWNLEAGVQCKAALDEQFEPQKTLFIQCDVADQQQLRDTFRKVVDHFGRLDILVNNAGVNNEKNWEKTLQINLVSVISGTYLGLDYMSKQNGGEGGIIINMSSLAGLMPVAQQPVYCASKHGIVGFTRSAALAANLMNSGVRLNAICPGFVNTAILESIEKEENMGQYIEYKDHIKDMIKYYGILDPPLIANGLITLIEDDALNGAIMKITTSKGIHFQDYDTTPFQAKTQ
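NADH formation kinetics: reaction with 30 uM PGE2 and 1 mM NAD+ (final), 20 nM enzyme, Tris-HCl pH 8 with Tween 20, after 15 min compound preincubation at room temperature. Fluorescence change, last versus first of five reads.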
Luc counter: Kinase-Glo luciferase inhibition (counter-screen) | Potency, µM (titrated, usually from 38.3 µM), for the others: at the top dose activity change, negative = inhibition, most hits filed as inhibitors | actives 0.28% (n = 200,000) | Kinase-Glo luciferase, ATP luminescence, 8 min | Q27757; active = well fitted inhibition curve with a large enough effect; inconclusive = small, poorly fitted or top-dose-only effect; also: potency is read from the fitted curve at half-maximal effect; nearly all actives have a fitted effect of over 60% in size
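Recombinant Kinase-Glo luciferase, 10 uM ATP (linear range), luciferin; imidazole pH 7.2 / KCl / MgCl2 / Tween / BSA buffer; 8 min RT; luminescence.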
Lamin A splicing: modulators of lamin A splicing; HeLa LMNA splicing GFP/RFP minigene ratio, 48 h; Potency, µM (titrated, usually from 46.1 µM), without a hit: top-dose ratio change, negative = inhibition, actives largely listed as inhibitors; actives 0.01% (n = 200,000); AID 1487; active = well fitted inhibition curve with a large enough effect in the signal ratio, with a control signal flat, not every such curve was filed as active; inconclusive = small, poorly fitted or top-dose-only effect, or effect the other way, or a change in a side signal; the % refers to the signal ratio; also: potency is read from the fitted curve at half-maximal effect
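S3 HeLa cells stably expressing lamin A-EGFP splicing minigene plus DsRed2, 600 cells/well, 48 h compound exposure at 37C. Laser-scanning cytometry; analysed as GFP (500-530 nm)/RFP (575-640 nm) total intensity ratio; 0.5% DMSO vehicle.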
PNC inhibitor: inhibitors of perinucleolar compartment assembly; PC3M PTB-GFP, PNC prevalence imaging, 16 h; active compounds read low; activity change (PNC), negative = inhibition, % at 10 µM; actives 3.1% (n = 140,000);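 active = readout at or below -70, meaning at least 70% loss of cells showing the perinucleolar compartment, a nuclear body marking cancer cells; inconclusive = readout between -30 and a set limit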;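 also: plate controls were DMSO wells for no effect and camptothecin positive control wells for full effect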
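PC3M cells stably expressing PTB-GFP, 750–1000 cells/well, treated 16 h at 37 °C with compound (23 nl of library stock), in duplicate. After paraformaldehyde fixation and Hoechst stain, imaged at 20x; PNC prevalence scored by image analysis.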
ALDH1A1 inh: ALDH1A1 (human) enzyme inhibition; P00352; Purified ALDH1A1, NADH fluorescence, propionaldehyde substrate; Potency, µM (doses to about 75.3 µM), for inactives: at the top dose activity, negative = inhibition, actives largely listed as inhibitors; actives 7.3% (n = 220,000); AID 1030;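 also: potency is read from the fitted curve at half-maximal effect; plate controls were no enzyme wells and a reference inhibitor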
Active calls of the source: *; [ ] = dose if it differs, or a comment. Unless noted, calls follow the shape of the dose curve; as a rule, active = well fitted inhibition curve with a large enough effect (not every such curve was filed as active); inconclusive = small, poorly fitted or top-dose-only effect, or another doubt; inactive = no such curve, though single readings can be large or run the other way. Unless noted, % is scaled to controls: 0 for no effect and ±100 for the full control effect.

Screening CCCCc1nc2ccn(CC(=O)N(C)C)c(=O)c2n1Cc1ccc(-c2ccccc2-c2nn[nH]n2)cc1 returned HPGD inh -8%, Luc counter 4%[39.9 µM] and ALDH1A1 inh -8%.
Screening CCOC(=O)c1c(C)nc2sc3c(=O)[nH]cnc3c2c1-c1ccc(OC)cc1 returned HPGD inh inconclusive, Luc counter -1%, Lamin A splicing -3%, PNC inhibitor 38 and ALDH1A1 inh inconclusive.
For Cc1cccc(N2CCN(c3nc4ccccc4c4nnc(C)n34)CC2)c1C the results were IMPase cell inh 3.
Screening OC(CNCc1ccccc1)Cn1ccc2ccccc21 (stereo not given) returned HPGD inh -12%, Luc counter 0%, Lamin A splicing 11%, PNC inhibitor 47 and ALDH1A1 inh inconclusive.
O=C1[C@H]2[C@H]3[C@H](O)[C@H](O)C/C(=N/OC[C@@H](O)COCc4ccco4)[C@@H]3CC[C@@H]2C(=O)N1C[C@@H]1CCCO1 was read as ALDH1A1 inh 2%[13.5 µM].
`O=C(CN1CC(=O)Oc2ccccc21)OCC(=O)c1ccc(F)cc1` gave Luc counter -1%, Lamin A splicing inconclusive and ALDH1A1 inh 20µM*.
For Cn1c(SCCCC(=O)c2ccc(Br)cc2)nnc1-c1ccncc1 the results were IMPase cell inh 1, HPGD inh 18µM*, Luc counter -4%, Lamin A splicing inconclusive, PNC inhibitor 5 and ALDH1A1 inh 7%.
For O=C1[C@H]2[C@H](ON3CCCC[C@H]23)C(=O)N1c1cccc(C(F)(F)F)c1 the results were Luc counter 10% and ALDH1A1 inh -4%.
N[C@@H]1C(O)OC(CO)C(O)C1O (stereo not given in full) was read as HPGD inh -3%, Luc counter -1%, Lamin A splicing 16% and ALDH1A1 inh 14%.
For CCOC(=O)CCCN the results were HPGD inh -4%, Luc counter -2%[7.66 µM] and ALDH1A1 inh -7%[13.5 µM].
CC(NC(=O)c1ccccc1NC(=O)c1ccco1)c1ccccc1 (stereo not given) was read as IMPase cell inh -12, HPGD inh -6%, Luc counter 4%, Lamin A splicing 6%, PNC inhibitor -11 and ALDH1A1 inh -8%.
`c1ccc(Cc2nnc(-c3ccccc3)o2)cc1` gave IMPase cell inh 9, HPGD inh 7.9µM*, Luc counter -6%, Lamin A splicing 19%, PNC inhibitor inconclusive and ALDH1A1 inh -2%.
For CCc1ccc(NC(=O)c2c(C(=O)Nc3ccccc3)sc3nc(C)cc(=O)n23)cc1 the results were Luc counter 0%, Lamin A splicing inconclusive and ALDH1A1 inh 0.89µM*.
Screening O[C@@H]1[C@@H]2c3cc4c(cc3CN3CCC(=C[C@@H]1O)[C@H]23)OCO4 returned IMPase cell inh -8[20.6 µM], HPGD inh -4%, Luc counter 2%[17.1 µM], Lamin A splicing inconclusive and ALDH1A1 inh 0%[20.9 µM].
`Cc1cc2n(n1)SC(Nc1ccc(F)c(Cl)c1)N2` (stereo not given) gave IMPase cell inh 3, HPGD inh -28%, Luc counter 4%, Lamin A splicing inconclusive, PNC inhibitor 220 and ALDH1A1 inh 2.8µM*.
Screening CCOC(=O)C(NC(=O)N(C)C)(Nc1sc(C)c(CC)c1C#N)C(F)(F)F (stereo not given) returned HPGD inh 14µM*, Luc counter -1%, Lamin A splicing -6%, PNC inhibitor -9 and ALDH1A1 inh inconclusive.
`COc1cc(-c2noc(CCCC(=O)NCc3ccco3)n2)cc(OC)c1OC` gave IMPase cell inh -1, HPGD inh -18%, Luc counter -3%, Lamin A splicing -5%, PNC inhibitor -100* and ALDH1A1 inh -14%.
`Cc1ccc(Cl)c2c1N[C@@H](c1ccc(C(=O)O)cc1)[C@H]1CC=C[C@@H]21` gave IMPase cell inh -9.
`C/C(=N\Nc1cccc2cccnc12)c1ccc(N)cc1` gave Luc counter 0%, Lamin A splicing -26%[46 µM] and ALDH1A1 inh 8.9µM*.
For CCN1C(=O)CSc2ccc(C(=O)NCc3ccco3)cc21 the results were IMPase cell inh inconclusive, HPGD inh -1%, Luc counter 10%, Lamin A splicing 6%, PNC inhibitor -30 and ALDH1A1 inh 13µM*.
CC(C)CC(=O)NC(=S)Nc1cccc(NC(=O)c2ccccc2)c1 was read as HPGD inh -19%, Luc counter -6%, Lamin A splicing -12%, PNC inhibitor inconclusive and ALDH1A1 inh 25µM*.
Screening Cn1cccc1/C=C1\SC(=S)N(CC(=O)O)C1=O returned HPGD inh 28µM*, Luc counter -3%, Lamin A splicing 2%, PNC inhibitor 42 and ALDH1A1 inh -5%.
CCc1cccc(NC(=O)C2CCCN(c3ncnc4onc(-c5ccc(F)cc5)c34)C2)c1 (stereo not given) was read as Lamin A splicing -12%[46 µM].
CCC(C)NC(=S)N1CCN(C(c2ccccc2)c2ccccc2)CC1 (stereo not given) was read as HPGD inh -15%, Luc counter 2%, Lamin A splicing inconclusive, PNC inhibitor -2 and ALDH1A1 inh inconclusive.
Screening COc1ccc(N2CC(C(=O)Nc3ccc(NC(C)=O)cc3)CC2=O)cc1 (stereo not given) returned IMPase cell inh -3.
CCOC(=O)c1cccc(NC(=O)CSc2nc3ccccc3c(=O)n2CC)c1 was read as IMPase cell inh -23, HPGD inh -8%, Luc counter -3%, Lamin A splicing 6%, PNC inhibitor -94* and ALDH1A1 inh 9%.
`COC(=O)N1[C@H](C)C=C[C@]1(Cc1ccccc1)C(=O)NCc1ccc(N(C)C)cc1` gave HPGD inh -14%, Luc counter -7% and ALDH1A1 inh 8.9µM*.
For C#CCN1C(=O)C(O)(CC(=O)/C=C/c2ccco2)c2ccccc21 (stereo not given) the results were Luc counter 0%, Lamin A splicing inconclusive and ALDH1A1 inh 1.6µM*.
